T1: FBXL12, Q9NXK8
T1 chain: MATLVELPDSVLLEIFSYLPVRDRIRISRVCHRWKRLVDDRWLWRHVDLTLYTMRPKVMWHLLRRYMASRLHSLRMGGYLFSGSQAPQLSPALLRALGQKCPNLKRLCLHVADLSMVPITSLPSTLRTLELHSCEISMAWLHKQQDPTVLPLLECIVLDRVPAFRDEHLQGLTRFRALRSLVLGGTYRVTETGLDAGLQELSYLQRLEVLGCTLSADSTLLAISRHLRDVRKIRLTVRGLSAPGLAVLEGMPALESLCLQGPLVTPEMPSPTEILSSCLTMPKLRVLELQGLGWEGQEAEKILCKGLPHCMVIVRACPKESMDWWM

B1: FBXL12_hotspot_23_47 (protein)
chain: MRTLVLSTFGTAPEDREASLEYAARLIVAAGRHGWRVVVVLEDRSSLELAATIAAMAKLVVGAEVVVKTDAEEELRELMERNRERAAELVAAAEAALAAE
B2: FBXL12_hotspot_35_61 (protein)
chain: MRVVRVVFEGTSVEGARYMALAALLAKEALGAKVEIELSPSESREVRVIAAALRMLAEGKSIEEVKEELGLSEEEVEEMKRLAEELRAETAELLAELKAR
B3: FBXL12_hotspot_23_44 (protein)
chain: MRLLRISLVEKPPEELRAGALYQAEVAALAILEGWEVEIEAEHPEAVAAAHAIARALREVTGKEVKVSRPLKPEERPLAEELLPELIAAIRAAIAAHRAR
B4: FBXL12_hotspot_109_3 (protein)
chain: KSVIVVLASGSPEHAETTFQTGVEIVKGLAEAGVKVGLLILTTKENEAIAEKALEEVKDYVAVSELVVFPTKEEFEAQLDKVKEEKIKRLEEKLEKLEEE
B5: FBXL12_hotspot_23_46 (protein)
chain: MRTLVIHLTEQSPEEMVKATYYATKLAYLAVKHGWEVVLRASDAVTAMAARIIAEEIERRTGKEVRVEAEERPETAEEAEELRPRFEEAVRKAIEEVEAE
B6: FBXL12_hotspot_28_52 (protein)
chain: MKVEVRVSGDPEQVAAQLLALLEAMTKIAKELAKELKKTKETDPSKVEEKRKEAEEAAEKIRSMVESILRQAESLSPEQQAQVRAAAEETFKALEELEKT
B7: FBXL12_hotspot_105_2 (protein)
chain: MARVRVGSTGPRALPLTVAGLAFAIYRGDEEEAERLRREAEALIAKRPAAEELRRLLEEAVALARALRAAAEAGDAAAAAAAAARLAAVIDELARLVEAE
B8: FBXL12_hotspot_35_57 (protein)
chain: MRTVVVQNAGSSLEGVRYAALAALVAVRVLGARLEVQISPDASREQRLILAAAEALASGRPLEEVVAERGLSEEELEEVRRIAEELRAEAERAVAELRAR
B9: FBXL12_hotspot_59_71 (protein)
chain: MRRVVVRGDPEAALRQARALLEALLELLVRHEGTPQEPRLLELLESTYRELLRTARELGDEAAIAAARAAIEAAEKRLSPELAARLRAAVAAAEAAVEAE
B10: FBXL12_hotspot_52_63 (protein)
chain: MRTVTIVVSVESPDMEMARRTTETAAAIAEGLAAAGVRVVLVVRAAHADALAFATRRLAEVAARLGAELRVETHPSLDPAEVAAIAAAARAAAAAAAAAA
B11: FBXL12_hotspot_23_50 (protein)
chain: MRELVLGIGGRPPEEQRAGALRAAELAAAFRPVADRIVVRLGPGVDGAVAAALRRVLEEDYGAEVLSETPEEAVPPEEVEALVAELRAAAEAAEARRRAA
B12: FBXL12_hotspot_28_56 (protein)
chain: AKRTVIVKGPPEQRAELMLKLAKAILEKSKELYKELKKVKDKDEEKVKELLEKLEKLADLAKSLLENAKKTLPKEYEEVVKEIEKLTKEVEKILKEAKKL
B13: FBXL12_hotspot_52_64 (protein)
chain: MRTVTIRVRIESPDMAMARRTTETAAAIARGLAAAGVRVVLEVEAAHLEALRFATRELARVAAELGAELRVRVHPSLDPEEVERVYREALAEAEAEAAAA
B14: FBXL12_hotspot_35_59 (protein)
chain: MRTVRVVFRGTSPEGARYMALAAALAAKELGARVEIEIDPNESREVRIIAGALMVLAEGRSLEEVVEELGLTEEEVEEMKRIAEELRKETERLAAELRAR
B15: FBXL12_hotspot_54_66 (protein)
chain: KTVTLVVRAETVEALRTTLATALAIAEGLLAAGITVRVEIRARSEDVLEATRLATRAAERLEALGAEDIRVEVEVETEEERREVERVAEEERRRERERRA
B16: FBXL12_hotspot_54_68 (protein)
chain: KTVLLVVRATTVEALRRTLETAVAIAEGLLAAGHRVRVEIRVDSEDVLEATRLATRAAERLEALGAEDIRVEVRVETEEEKEEVERVAEETRREERERRA
B17: FBXL12_hotspot_23_45 (protein)
chain: MRKLVITFAEAPDEEMVKATYYATKLALLAAEHGWEIVLRADNAVTGMAARIVAEAVEKRTGKKVEVIVKEDPSTKERAEKLAPKYEAAVEKAIAEVEAS
B18: FBXL12_hotspot_23_49 (protein)
chain: MRTLRIHLVSRDPEQNRAAARYAAELATRAVLHGWRVVLSGDDRRTVAAAHAVARVVEEVTGKEVEVTEPLHPEEEPLAEELAEELRPVVEAAKAAELAA
B19: FBXL12_hotspot_52_65 (protein)
chain: MRTVELVLVLQGDDVEAARRLLDRGVAIAEGLKAAGVRVRVVIEYSGSLESVPAVVEAMRRFKALGAEVRVVVSDDPALAEARAALRAAAEELGAEFVVR
B20: FBXL12_hotspot_35_60 (protein)
chain: MRTVRVVFEGTSPEGARYMALAAALAARELGARVEVRLDPSESREVKVIAAALRVLAEGRPLEEVVEELGLTEEEIEEMEKILEELREEVERLSAELRAR
B21: FBXL12_hotspot_20_43 (protein)
chain: MLLIRARLVGTREQMITTLRYAAAVVRALAERRRAANDATPEALALLEELARLYEEAAERLEAAPEEEWPAIRAATAAEQARLNERLEAELEAQERERAA
B22: FBXL12_hotspot_54_70 (protein)
chain: KVVTIRVRAETIEAARRTVETAVEIARGLREAGIEVEVELELEAEDVEAAARLAAEARHAFERIGARRIEVRLRLARPEDAPVFERLFAEELERLRREEE
B23: FBXL12_hotspot_28_54 (protein)
chain: MKIEVKVSGPKEQVAQRILELLEALKQLVEELKKEYKEVKEKDPEKLPEFEKELEEKLEKIKSIAESLVKQAKELGEEAYKKAKEKAEEVKKAIEELKKA
B24: FBXL12_hotspot_23_48 (protein)
chain: MRTLVLSTRGVAPEDREAAARYAAEMIVAAGRAGWRVRVVLQDRESLELAALIAAMARLVTGAEVVVLTDAAEELERLMEERREEARRLVEEARARLDAE
B25: FBXL12_hotspot_54_69 (protein)
chain: KTVLIVVEAETLPALERSLATALEIARGLRAAGVRVEVRIRVRHPDVAAAAEAATRAAAEFRELGAERIEVEIETATEEDRERAEAARRETEARLAAEKA
B26: FBXL12_hotspot_24_51 (protein)
chain: QTITLVVRADLDLDPRDSPEEKRARLRAAVEGFLGSVETGIALADLMAARGRGAVDREAFEAAAAALLAAAEALGEADLAARVRAARARFLAAADRLEAA
B27: FBXL12_hotspot_35_62 (protein)
chain: MRRVVVRFTSPTPEGARYMAVTALLASRELGAEVEIEVAPDASLEIRRIAAALYALVTGVPVSEALARFGLPESEAPAVEAEAERLRAEVDEELARLRAR
B28: FBXL12_hotspot_28_53 (protein)
chain: MKRTVIVRGEPEQVGQQILALLEAITEQAKALKAQLEANKNGDPAVLAELKEKLAKLESILESLKEEAERIRPQLSPELQARIDAAIEAAEKALKAAKAV
B29: FBXL12_hotspot_35_58 (protein)
chain: MRVVVVRFEGSSEEGALYMATAALLAQRVLGARVVVEIHPDESREVRIIAAALRHLAEGLSWEEIREELGLTEEEMERARELAERLRAEVERLAAELRAR
B30: FBXL12_hotspot_28_55 (protein)
chain: MKLEIRVRGPPEEVAKRILELVDAIVEVARQRKEELQRKVEEEGMPEEEARAELEENADRLLSALESLERNAESLPPELREEVLRRIREAREEIERIRKE
B31: FBXL12_hotspot_20_42 (protein)
chain: MLRLRVGVSEDVEANRGSLLRAAELVEAFADRLAAEFPELAEVIARLRETARRAREAAARLPGLSPEEARALVREMSEEIAEVVEEASRAAEAARARRAA
B32: FBXL12_hotspot_54_67 (protein)
chain: KTVTLVLRATTVEALRTTLATGVAIAKGLLAAGIRVRVVIRADSEDVLEATRIATRAAAELEALGAEDITVEIKVETEEEREEVEREAARVRAEAEAERA

Target: T1, FBXL12, Q9NXK8
Test: median log2 fold change of GCK-ALFA target abundance (FLAG IP / Myc IP barcode read proportion) (log2 ratio); each designed protein is fused to an ALFA-tag nanobody in HEK293 cells to bring the named protein to FLAG-tagged glucokinase (GCK); Myc marks an untargeted standard; higher = target protein stabilised (more abundant)
Conditions: target protein: 3xFLAG-MCP-GCK-ALFA reporter; HEK293 landing pad (RPLP)
Description: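 LABEL-seq trans screen in HEK293 landing-pad cells. Each de novo designed 100-aa effector handle, binding the indicated effector (E3 ligase, DUB or autophagy protein), is fused to a constant NbALFA target handle and induced with 2 ug/mL doxycycline. A FLAG-MCP-GCK-ALFA target and a Myc-MCP standard reporter were transfected, and after 48 h circRNA barcodes were recovered by anti-FLAG and anti-Myc IP and sequenced. The value is the median across barcodes (at least 3 per design) of log2(FLAG/Myc read-proportion ratio), with the two transfection replicates pooled. Negative values mean degradation and positive values mean stabilisation of the target.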

| Binder | median log2 fold change |
| --- | --- |
| B1 | -0.0403 |
| B2 | -0.36 |
| B3 | 0.0454 |
| B4 | 0.364 |
| B5 | -0.32 |
| B6 | -0.0427 |
| B7 | -0.835 |
| B8 | -0.0958 |
| B9 | -0.323 |
| B10 | -0.889 |
| B11 | 0.248 |
| B12 | -0.777 |
| B13 | -0.455 |
| B14 | -0.274 |
| B15 | -0.267 |
| B16 | -0.347 |

| Binder | median log2 fold change |
| --- | --- |
| B17 | -0.506 |
| B18 | -0.0469 |
| B19 | -0.218 |
| B20 | -0.434 |
| B21 | -0.466 |
| B22 | -0.0489 |
| B23 | -0.418 |
| B24 | -0.469 |
| B25 | -0.0113 |
| B26 | 0.0803 |
| B27 | 0.1 |
| B28 | 0.0582 |
| B29 | -0.372 |
| B30 | 0.147 |
| B31 | 0.115 |
| B32 | -0.0916 |

Source: the supplement of paper PMC12632987
